# Shown are actives, neighbours in structure and some others; about 3.2% of the full set was active somewhere.
# APOBEC3A inh = APOBEC3A ssDNA deaminase inhibitors, primary screen, selectivity assay for APOBEC3G inhibitor project, biochemical, FAM/TAMRA oligo cleavage fluorescence; DNA dC->dU-editing enzyme APOBEC-3A (Homo sapiens), P31941; recombinant A3A, FAM/TAMRA ssDNA deamination fluorescence; inhibition, % at 20 µM; 330,000 compounds, 0.41% hits; AID 493011, 2011;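 active means at least 40% inhibition at 20 µM here, with at most 30% in a related deaminase screen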;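 further: plate controls were A3A with DMSO for no effect and wells lacking A3A enzyme for full effect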
# A3G deaminase = APOBEC3G DNA deaminase inhibitors, primary screen, biochemical, fluorescence, single-stranded DNA substrate, uHTS; inhibition, % at 20 µM; recombinant A3G, ssDNA deamination FAM/TAMRA fluorescence; AID 493012, 2011; 330,000 compounds, 0.28% hits;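 active means inhibition of at least 40% at 20 µM, with no more than 30% in the related APOBEC3A deaminase screen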;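 further: plate controls were DMSO wells with A3G for no effect and wells lacking A3G enzyme for full effect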
# NTR1 ag = agonists of human NTR1, primary screen, imaging, U2OS cells, beta-arrestin-GFP, high content | activation, % at 20 µM | NTR1-U2OS beta-arrestin-GFP spot imaging, agonist mode | Neurotensin receptor type 1 (Homo sapiens), P30989 | 330,000 compounds, 0.17% hits;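 active means activation at or above 40% of the spot to cytoplasm intensity ratio, with at least 20 cells analyzed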;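 further: 0% = DMSO without peptide and 100% = 100 nM NTR1 peptide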
# AHR act = AHR activators, primary screen, cell-based, luminescence, luciferase reporter, human. AID 2796, 2010. AHR-responsive luciferase reporter cells. 320,000 compounds, 2.5% hits. Aryl hydrocarbon receptor (Homo sapiens), P35869. activation, % at 5 µM; in the data active means activation above about 47%;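 further: 0% = vehicle wells and 100% = reference agonist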
# Target sequence (P35869 whole entry, looked up): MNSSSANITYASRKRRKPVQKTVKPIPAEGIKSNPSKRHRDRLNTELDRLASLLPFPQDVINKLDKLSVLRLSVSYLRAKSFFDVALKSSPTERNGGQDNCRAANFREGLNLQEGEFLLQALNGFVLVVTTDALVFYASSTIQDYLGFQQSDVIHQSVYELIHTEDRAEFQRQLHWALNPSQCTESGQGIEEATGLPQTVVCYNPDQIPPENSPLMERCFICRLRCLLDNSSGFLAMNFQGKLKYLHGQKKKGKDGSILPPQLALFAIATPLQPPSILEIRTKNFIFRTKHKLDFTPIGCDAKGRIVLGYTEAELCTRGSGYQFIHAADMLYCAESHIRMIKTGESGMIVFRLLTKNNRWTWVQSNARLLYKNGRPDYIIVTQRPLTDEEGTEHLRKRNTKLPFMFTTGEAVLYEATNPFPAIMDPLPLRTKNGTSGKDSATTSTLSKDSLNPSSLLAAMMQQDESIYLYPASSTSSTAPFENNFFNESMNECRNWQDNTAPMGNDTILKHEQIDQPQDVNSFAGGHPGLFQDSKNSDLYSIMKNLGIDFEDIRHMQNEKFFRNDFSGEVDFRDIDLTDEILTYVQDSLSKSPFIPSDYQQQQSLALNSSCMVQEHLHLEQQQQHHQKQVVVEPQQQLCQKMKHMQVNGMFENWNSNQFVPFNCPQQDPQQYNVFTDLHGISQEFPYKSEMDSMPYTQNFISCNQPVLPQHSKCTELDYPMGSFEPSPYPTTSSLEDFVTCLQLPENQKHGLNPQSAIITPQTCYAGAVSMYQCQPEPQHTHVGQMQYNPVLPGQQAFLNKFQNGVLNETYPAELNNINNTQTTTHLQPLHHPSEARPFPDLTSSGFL
# The depositor's hits bear a star; · = no result given.
SMILES,APOBEC3A inh,A3G deaminase,NTR1 ag,AHR act
CCOC(=O)[C@@H]1[C@H]2COc3ccccc3[C@@H]2N2C(=O)N(c3ccc(C(F)(F)F)cc3)C(=O)[C@]12C,3.3,-2.4,2.1,0.1
CC12CCC(C(=O)N/N=C/c3ccc(O)cc3)(OC1=O)C2(C)C (stereo not drawn),2.3,-3.0,0.0,4.3
Cc1cc(NS(=O)(=O)c2ccc(Nc3nc(-c4ccc(O)cc4)cs3)cc2)no1,-2.5,-9.0,1.4,60.1*
Cc1ccc2c(c1)/C(=C/c1ccccc1)C(=O)N2,-5.3,-0.9,2.7,19.7
CC(=O)c1c(C)[nH]c(C(=O)NNC(=O)COc2ccc(Cl)cc2C)c1C,-2.8,-7.7,0.8,1.2
COc1cc(NC(=O)c2cc3ccccc3cc2O)c(OC)cc1Cl,-2.8,-6.1,12.9,52.4*
Cn1cc(C(=O)C(=O)N2CCc3ccccc32)c2ccccc21,1.8,0.7,0.6,62.9*
O=C(O)c1nn2cc(CCO)cnc2c1Cl,-3.8,-8.3,0.0,0.9
O=c1cc(-c2ccccc2)nc2nc(-c3ccccc3)[nH]n12,-11.3,-8.7,-2.7,73.7*
O=C(COc1coc(CN2CCN(c3cccc(Cl)c3)CC2)cc1=O)NC1CCCC1,-1.2,-10.3,-0.3,-1.1
CCN(CC)c1ccc(C2Nc3cccc4cccc(c34)N2)c(O)c1,1.4,-3.7,3.0,71.2*
O=C1N=C(N2CCOCC2)S/C1=C/c1ccc(-c2ccc(F)cc2)o1,-2.2,-10.1,1.3,82.4*
COc1ccccc1C(=O)NC(C)c1ccc(-n2ccnc2)cc1 (stereo not drawn),3.1,-1.6,0.0,60.3*
CC(C)CNS(=O)(=O)c1ccc(Br)cc1N1CCC[C@@H]1CO,4.8,4.5,1.5,·
c1cncc(-c2nc(-c3ccco3)cs2)c1,5.4,5.6,-0.5,13.1
O=S(=O)(NC1c2cccc3cccc(c23)C1Sc1ncccn1)c1ccccc1 (stereo not drawn),-5.0,-7.9,6.2,12.2
Cc1sc2nc(-c3ccncc3)[nH]c(=O)c2c1-c1ccccc1,-1.1,-4.8,3.7,53.7*
C/C(Cc1ccccc1)=N\NC(=O)CNC(=O)c1ccccc1Br,-4.2,-8.4,-2.1,-0.6
CCOC(=O)c1c(C)[nH]c(C(=O)OCc2ccc([N+](=O)[O-])cc2)c1C,10.8,-2.8,4.4,52.8*
CCCC(=O)Nc1ccc2c(c1)c1ccccc1n2CC,-2.8,-5.0,2.4,69.0*
CCOc1ccccc1NC(=O)c1ccc2c(c1)C(=O)N(CC1CCCO1)C2=O (stereo not drawn),0.0,3.5,-0.6,73.4*
CN(C)/C=N/c1nc2ccc3c(c2s1)CCCC3,-5.5,-6.0,0.0,63.3*
O=C(NCc1ccccn1)C1CCN(S(=O)(=O)c2cc(Cl)ccc2Cl)CC1,-0.4,-5.6,-0.1,0.3
CCCCn1c(SCC(=O)c2ccc(OCC)cc2)nc2cc(S(N)(=O)=O)ccc21,-3.8,-11.2,9.2,48.4*
CC(=O)Nc1nc(C)c(-c2csc(Nc3cccc(C(C)=O)c3)n2)s1,-2.1,-1.6,15.6,56.6*
SMILES,APOBEC3A inh,A3G deaminase,NTR1 ag,AHR act
COc1ccc(-n2cc(-c3ccccc3)[nH]c2=S)cc1,5.1,1.3,0.0,55.1*
Cc1nn(C)c(C(=O)NC(=S)Nc2ccccc2O)c1Cl,-0.6,-4.3,1.6,54.2*
CCOC(=O)/C(=C/C=C1\Sc2ccccc2N1CC)C(C)=O,-11.9,-22.1,-1.1,45.7
Cc1cc(N2CCCC2)ccc1/C=C1\NC(=S)N(C)C1=O,-14.2,-35.8,-3.5,50.6*
COc1cc(-c2cc3nc4ccccc4n3c(N)c2C#N)cc(OC)c1OC,1.2,-1.8,5.9,10.2
Cn1cc(Cl)c(C(=O)N/N=C/c2ccc3c4c(cccc24)CC3)n1,1.9,6.7,5.5,28.6
O=C(Nc1ccc(F)c(Cl)c1)Nn1cnnc1,0.8,2.0,-0.8,4.2
Cc1nc(NC(=O)c2cccc(Cl)c2)sc1C(=O)N1CCCCC1,-4.7,-10.4,1.8,10.1
CN1CC=C2C(C#N)=C(N)C(C#N)(C#N)C(CCc3ccccc3)C2C1 (stereo not drawn),-2.3,-1.0,-4.5,56.1*
CC1=NN(c2ccccc2)C(=O)/C1=C\c1ccc(Br)s1,-3.8,-6.4,-1.1,23.2
CCOc1ccc(N2C=Nc3ccc(OCC)cc3C2)cc1,-6.0,-11.8,3.1,25.0
O=C(Nc1cccc2ccccc12)N1CC=C(c2ccccc2)CC1,-1.3,-3.5,-1.6,54.2*
CN(C)c1ccc(NC(=S)c2ccc3ccccc3n2)cc1,-3.8,39.9,1.5,48.2*
C=CCn1c(=NC(=O)C2CC2)sc2cc(NC(C)=O)ccc21,1.0,5.0,-2.9,62.0*
Cc1ccc(C)c(NC(=O)C(OC(=O)c2cnc(C)cn2)c2ccccc2)c1 (stereo not drawn),1.6,-1.3,-0.3,69.9*
COc1cc(OC)cc(OCC(O)Cn2ccnc2)c1 (stereo not drawn),-3.0,-4.1,1.4,53.4*
Cc1ccc(-c2nc3ccccn3c2C=O)cc1,-2.3,-9.3,4.1,10.2
COc1nc(N/N=C/c2ccc(-c3ccccc3[N+](=O)[O-])o2)nc(N2CCOCC2)n1,-3.3,-8.7,0.2,50.0*
CCOC(=O)C1=C(COC(=O)c2ccco2)NC(=O)NC1CC (stereo not drawn),-4.7,-9.9,1.0,-1.6
CC(=O)N1c2ccc(S(=O)(=O)N3CCCC3)cc2CC1C(=O)NCc1ccccc1F (stereo not drawn),0.6,1.6,-1.0,7.0
Cc1ccc2cccc(NS(=O)(=O)c3ccccc3)c2n1,-0.9,-1.5,-0.2,71.2*
C/C(=N/NC(=O)c1ccc(Br)o1)c1cccc(NC(=O)c2ccc(C)o2)c1,0.1,-5.3,1.5,51.4*
COc1cc2cc(C(=O)Nc3ccccc3)c(N)nc2cc1OC,-4.4,-9.0,0.5,48.4*
Cc1ccccc1C(=O)Nc1ccc(C(=O)N/N=C/c2ccncc2)cc1,-0.4,-4.1,-0.3,-0.3
COc1cc(/C=N/NC(=O)c2cc3ccccc3[nH]2)ccc1O,-0.3,-4.0,-1.0,52.9*
SMILES,APOBEC3A inh,A3G deaminase,NTR1 ag,AHR act
COc1ccc(OC)c(NC(=O)c2[nH]c(C)c(C(C)=O)c2C)c1,0.9,-4.3,3.3,75.2*
COC(=O)[C@H](CC(C)C)NC(=O)Nc1ccccc1F,-2.6,-6.8,0.7,-0.5
Cc1nc(C(=O)Nc2ccccc2)sc1C(=O)Nc1ccccc1,10.6,9.7,-0.6,1.7
CSc1c(CC(=O)Nc2ccccc2)n(C)c2ccccc12,-3.9,-2.2,3.0,58.4*
CC(=O)Nc1ccc(S(=O)(=O)Nc2cccc(-n3cnnn3)c2)cc1,-5.6,-8.3,0.0,10.4
O=c1c2ccccc2nc2n1-c1ccccc1CCC2,-3.0,-4.5,-1.4,-0.2
CCC1=[N+](CC(=O)c2ccc(C)cc2)CCn2c(C)ccc21,-3.2,-1.5,-1.2,71.0*
COC(=O)c1c(C(=O)OC)c2ccncn2c1Cl,-2.0,-7.9,0.6,74.0*
Cc1ccc(C2CC(c3cccs3)=NN2C(=O)CSc2nc3ccccc3o2)cc1 (stereo not drawn),-4.0,-8.1,7.9,75.0*
